The text below walks through data of PubChem BioAssay (NCI).

The panel holds about 79,000 compounds, 15% with a hit somewhere; the sample as a whole holds those more often. A number with no mark means an inactive call. Calls of active or inactive are those of the source. Rule as the data show it: active = growth inhibition above about 70%; inactive = the rest.

A short description of the first experiment: NCI Yeast Anticancer Drug Screen. Data for the bub3 strain (AID 167). As to conditions: S. cerevisiae bub3 mutant strain, at 50.0 µM, active compounds read high. In outline:
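Inhibition values come from growth of compound-treated mutant yeast normalised to vehicle-treated controls.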
As for `COc1ccc2ncc(COC(=O)Nc3ccccc3)c(COC(=O)Nc3ccccc3)c2c1`, the growth inhibition is -7.4%.

As to `Ic1ccccc1/C=C/c1ccccn1`, the growth inhibition was 31.8%.

As to `NC(CC(=O)O)C(=O)OCc1cccc(N=Nc2ccccc2)c1` (stereo not given), the growth inhibition was -2.4%.

For the compound `O=C(Cc1ccccc1)N/N=C(/c1nc2ccc([N+](=O)[O-])cc2[nH]c1=O)C(O)c1ccco1` (stereo not given), the growth inhibition is -6.25%.

In the case of `NC(=O)C[n+]1cccc(C(=O)Nc2ccc(Cl)cc2)c1`, the growth inhibition is 29.2%.

On to `[C-]#[N+]C(=C\c1ccc(O)cc1)/C(=C/c1ccc(O)cc1)[N+]#[C-]`, for which the growth inhibition was 98.1% (active).

For the compound `CCCCNCCCC(C(=O)O)c1ccccc1` (stereo not given), the growth inhibition was -35.2%.

As for `BrC1CC2CC1C1C2CC2OC21` (stereo not given), the growth inhibition was 9.2%.

`CN(C)CCCn1c2ccccc2c2cnccc21`: the growth inhibition was -48.2%.

With `N#Cc1cnn2ccn(C3OC(CO)C(O)C3O)c12` (stereo not given), the growth inhibition is -5.45%.

For the compound `CCC(=O)NCCCCCN1CCCCC1`, the growth inhibition was -1.1%.

`Cc1ccc2c(c1)[nH]c(=S)n2/C=C1\C(=O)Oc2ccccc2C1=O`: the growth inhibition is -42%.

As to `O=C(OCC(Br)C(Br)c1ccccc1)c1ccccc1` (stereo not given), the growth inhibition was 73.6% (active).

Regarding `CCCOCOCCC`, the growth inhibition is 11.7%.

With `S=c1nc[nH]c2c1CN(Cc1ccccc1)CC2`, the growth inhibition is -4.95%.

With `N#C/C(=C\C=C\c1ccccc1)C(N)=O`, the growth inhibition was -51.5%.

For the compound `CCOC(=O)C(NC(=O)OC(C)(C)C)C(=O)OCC`, the growth inhibition was 2.6%.

For the compound `CC1(C)COC(=O)/C1=C/C#N`, the growth inhibition was -12.4%.

Regarding `CN(C(=O)C1C2c3ccccc3C(c3ccccc32)C1C(=O)N(C)c1ccccc1)c1ccccc1` (stereo not given), the growth inhibition is 1.1%.

Consider `CNC(=O)CN(CC(=O)NC)C(=O)NC`, for which the growth inhibition was -2.35%.

In the case of `CCCCCCCCCCCCC1CC(=O)OC1=O` (stereo not given), the growth inhibition is 32.5%.

`CC1C(O)CC23COC(=O)C2=CCCC3C1(C)CCC1=CC(=O)OC1` (stereo not given): the growth inhibition is -42%.

Turning to `CCOC(=O)C(C(=O)OCC)c1cc(-c2cc3ccccc3o2)oc(=O)c1C#N`, the growth inhibition is -4.15%.

Take `C/C=C\COC(=O)CC(C)=O`: the growth inhibition was -26.3%.

Regarding `CC12C=C[C@]3(CC[C@@H]4[C@@](C)(CO)CCC[C@]4(C)C3CC1)C2` (stereo not given in full), the growth inhibition was 15.3%.

As for `O=C(NNC(=O)Nc1ccccc1)Nc1ccccc1`, the growth inhibition is -3.2%.

Turning to `CS(=O)(=O)C(C#N)c1nc2ccccc2nc1Cl` (stereo not given), the growth inhibition is -42%.

Turning to `Cc1cc(C)c(C(=O)CC(C)C)c(C)c1`, the growth inhibition is -3.45%.

With `CCOC(=O)c1cnc2ccccc2c1`, the growth inhibition was -1.15%.

For the compound `CCN(CC)Cc1cc(N=Nc2ccc(-c3ccc(N)c(OC)c3)cc2OC)c2ccccc2c1O`, the growth inhibition was -4.8%.

As to `O=C1C(=O)c2ccccc2C(O)=C1c1ccccc1`, the growth inhibition is 5.6%.

`COc1cc(-c2cc(=O)c3c(O)c(OC)c(OC)c(OC)c3o2)ccc1O`: the growth inhibition was 13.1%.

As for `O=C(Nc1ccccc1F)C(c1ccccc1)c1ccccc1`, the growth inhibition is 11.8%.

Consider `Cc1cc(C)c2ccc(NN=O)nc2n1`, for which the growth inhibition is 13.2%.

Turning to `CCOC(=O)Cc1c(Cc2[nH]c(C(=O)OCc3ccccc3)c(CC(=O)OCC)c2CC(=O)OCC)[nH]c(C(=O)OCc2ccccc2)c1CC(=O)OCC`, the growth inhibition was -3.35%.

Take `NC(=O)c1ccc2c(c1)-c1nc-2nc2[n-]c(nc3nc(nc4[n-]c(n1)c1ccc(C(N)=O)cc41)-c1ccc(C(N)=O)cc1-3)c1ccc(C(N)=O)cc21.[Co+2]`: the growth inhibition is 35%.

Regarding `O=[N+]([O-])c1ccc(/C(CBr)=N/N2CCCCCC2)cc1`, the growth inhibition is -15.8%.

Consider `CN1C(=O)C2CC(=O)N(Cc3ccccc3)C(=O)C2C1=O` (stereo not given), for which the growth inhibition was -5.4%.

On to `NC(N)=NS(=O)(=O)c1ccc(NC(=O)c2cccc3c(N)c4ccccc4nc23)cc1`, for which the growth inhibition is -9%.

As for `CC(=O)c1cc([N+](=O)[O-])c(N)s1`, the growth inhibition is -4.15%.

Another experiment is described as follows: NCI Yeast Anticancer Drug Screen. Data for the mlh1 rad18 strain (AID 175). As to conditions: S. cerevisiae mlh1 rad18 strain growth inhibition; at 50.0 µM; active compounds read high. The method, boiled down: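 A repair-deficient yeast strain is exposed to test compound, and growth is scored relative to vehicle-treated controls.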
On to `COc1ccc2ncc(COC(=O)Nc3ccccc3)c(COC(=O)Nc3ccccc3)c2c1`, for which the growth inhibition was 6.1%.

`Ic1ccccc1/C=C/c1ccccn1`: the growth inhibition was -0.2%.

For the compound `NC(CC(=O)O)C(=O)OCc1cccc(N=Nc2ccccc2)c1` (stereo not given), the growth inhibition is 4.3%.

Consider `O=C(Cc1ccccc1)N/N=C(/c1nc2ccc([N+](=O)[O-])cc2[nH]c1=O)C(O)c1ccco1` (stereo not given), for which the growth inhibition is -2.8%.

Consider `NC(=O)C[n+]1cccc(C(=O)Nc2ccc(Cl)cc2)c1`, for which the growth inhibition is -0.75%.

For `[C-]#[N+]C(=C\c1ccc(O)cc1)/C(=C/c1ccc(O)cc1)[N+]#[C-]`, the growth inhibition is 98.2% (active).

On to `CCCCNCCCC(C(=O)O)c1ccccc1` (stereo not given), for which the growth inhibition was 6.75%.

For `BrC1CC2CC1C1C2CC2OC21` (stereo not given), the growth inhibition was -48.2%.

As to `CN(C)CCCn1c2ccccc2c2cnccc21`, the growth inhibition was 14.8%.

As for `N#Cc1cnn2ccn(C3OC(CO)C(O)C3O)c12` (stereo not given), the growth inhibition was 14.9%.

`CCC(=O)NCCCCCN1CCCCC1`: the growth inhibition was 9.05%.

Consider `Cc1ccc2c(c1)[nH]c(=S)n2/C=C1\C(=O)Oc2ccccc2C1=O`, for which the growth inhibition is -46%.

For the compound `O=C(OCC(Br)C(Br)c1ccccc1)c1ccccc1` (stereo not given), the growth inhibition is -27.6%.

Turning to `CCCOCOCCC`, the growth inhibition is -27.5%.

As to `S=c1nc[nH]c2c1CN(Cc1ccccc1)CC2`, the growth inhibition was -6.8%.

As for `N#C/C(=C\C=C\c1ccccc1)C(N)=O`, the growth inhibition is -49.8%.

In the case of `CCOC(=O)C(NC(=O)OC(C)(C)C)C(=O)OCC`, the growth inhibition was -27.4%.

Regarding `CC1(C)COC(=O)/C1=C/C#N`, the growth inhibition was 12.3%.

`CN(C(=O)C1C2c3ccccc3C(c3ccccc32)C1C(=O)N(C)c1ccccc1)c1ccccc1` (stereo not given): the growth inhibition was 21.9%.

In the case of `CNC(=O)CN(CC(=O)NC)C(=O)NC`, the growth inhibition is 1.55%.

For `CCCCCCCCCCCCC1CC(=O)OC1=O` (stereo not given), the growth inhibition was -8.85%.

Regarding `CC1C(O)CC23COC(=O)C2=CCCC3C1(C)CCC1=CC(=O)OC1` (stereo not given), the growth inhibition is -20.9%.

Turning to `CCOC(=O)C(C(=O)OCC)c1cc(-c2cc3ccccc3o2)oc(=O)c1C#N`, the growth inhibition is 30.1%.

Regarding `C/C=C\COC(=O)CC(C)=O`, the growth inhibition is -16.6%.

With `CC12C=C[C@]3(CC[C@@H]4[C@@](C)(CO)CCC[C@]4(C)C3CC1)C2` (stereo not given in full), the growth inhibition is 7.6%.

For the compound `O=C(NNC(=O)Nc1ccccc1)Nc1ccccc1`, the growth inhibition was -7%.

In the case of `CS(=O)(=O)C(C#N)c1nc2ccccc2nc1Cl` (stereo not given), the growth inhibition was -30.6%.

In the case of `Cc1cc(C)c(C(=O)CC(C)C)c(C)c1`, the growth inhibition was -4.2%.

With `CCOC(=O)c1cnc2ccccc2c1`, the growth inhibition was 3.3%.

In the case of `CCN(CC)Cc1cc(N=Nc2ccc(-c3ccc(N)c(OC)c3)cc2OC)c2ccccc2c1O`, the growth inhibition was 27.4%.

On to `O=C1C(=O)c2ccccc2C(O)=C1c1ccccc1`, for which the growth inhibition was 51%.

For the compound `COc1cc(-c2cc(=O)c3c(O)c(OC)c(OC)c(OC)c3o2)ccc1O`, the growth inhibition is 14.9%.

Regarding `O=C(Nc1ccccc1F)C(c1ccccc1)c1ccccc1`, the growth inhibition is 4%.

As for `Cc1cc(C)c2ccc(NN=O)nc2n1`, the growth inhibition is 25.7%.

As for `CCOC(=O)Cc1c(Cc2[nH]c(C(=O)OCc3ccccc3)c(CC(=O)OCC)c2CC(=O)OCC)[nH]c(C(=O)OCc2ccccc2)c1CC(=O)OCC`, the growth inhibition was -17.3%.

Consider `NC(=O)c1ccc2c(c1)-c1nc-2nc2[n-]c(nc3nc(nc4[n-]c(n1)c1ccc(C(N)=O)cc41)-c1ccc(C(N)=O)cc1-3)c1ccc(C(N)=O)cc21.[Co+2]`, for which the growth inhibition was 4.35%.

Consider `O=[N+]([O-])c1ccc(/C(CBr)=N/N2CCCCCC2)cc1`, for which the growth inhibition is -4.55%.

On to `CN1C(=O)C2CC(=O)N(Cc3ccccc3)C(=O)C2C1=O` (stereo not given), for which the growth inhibition was -1.35%.

Turning to `NC(N)=NS(=O)(=O)c1ccc(NC(=O)c2cccc3c(N)c4ccccc4nc23)cc1`, the growth inhibition was -10.2%.

On to `CC(=O)c1cc([N+](=O)[O-])c(N)s1`, for which the growth inhibition is -3.8%.
